# Data: PubChem BioAssay (NCATS)
# Inconclusive results are not listed. A number with no mark means an inactive call. Activity calls are given as the source filed them. The call rests on the fitted dose curve; in most records, active means well fitted cell-killing curve with a large enough effect; inconclusive means small, poorly fitted or top-dose-only effect; inactive means flat fitted curve, though single readings scatter.
# Assay: NCATS anti-infectives library activity on HEK293 viability as a counter-qHTS vs the C. elegans viability qHTS (AID 1745854)
# Settings: HEK293 viability counter-screen; series mostly up to 41.8 µM; activity change, negative = cytotoxicity: at the top concentration
# Text: Assay Development and Screening Technology Laboratory (ADST)
# National Center for Advancing Translational Sciences (NCATS), Rockville, MD
# National Institute of Health (NIH), Bethesda, Maryland
# Caenorhabditis elegans has helped elucidate the evolutionarily conserved genetics underlying pathways and cellular processes implicated in human disease and may be ideally positioned to reveal novel pharmacological properties of exiting drugs. The organism's short life cycle and microscopic size is applicable to the technical requirements of high-throughput screening. Here a quantitative high-throughput screening (qHTS)-based forward chemical biology platform has been developed using C. elegans. 384-well microtiter plate laser scanning cytometry was used in the rapid detection and quantification of the fluorescent protein-encoded phenotype to score worm viability. In a proof-of-concept study, the pharmacological qHTS profile obtained from a library of 643 anti-infective compounds.
# 1. Inglese, J., Auld, D. S., Jadhav, A., Johnson, R. L., Simeonov, A., Yasgar, A., Zheng, W., and Austin, C. P. (2006) Quantitative high-throughput screening: A titration-based approach that efficiently identifies biological activities in large chemical libraries, P Natl Acad Sci USA 103, 11473-11478.
# 2. Auld, D. S., Johnson, R. L., Zhang, Y. Q., Veith, H., Jadhav, A., Yasgar, A., Simeonov, A., Zheng, W., Martinez, E. D., Westwick, J. K., Austin, C. P., and Inglese, J. (2006) Fluorescent protein-based cellular assays analyzed by laser-scanning microplate cytometry in 1536-well plate format, Method Enzymol 414, 566-589.
# 3. Zuck, P., Lao, Z., Skwish, S., Glickman, J. F., Yang, K., Burbaum, J., and Inglese, J. (1999) Ligand-receptor binding measured by laser-scanning imaging, Proc Natl Acad Sci U S A 96, 11122-11127.
# PROTOCOL TABLE (as described by Inglese J, Shamu CE and Guy RK. 2007)
# SEQUENCE No. (e.g., 1, 2, 3, etc.); […] (e.g., C. elegans, Compounds, Incubation, Read, etc.); VALUE and DESCRIPTION.
# 1. Compounds. Library compounds and digitonin control added at 25 nL per well to 7 assay ready 1536-well Greiner white/solid bottom high base, TC plates and two DMSO control plates, transferred by Echo acoustic dispenser.
# 2. Cells. Seed 1500 HEK293 per well in 6 uL into assay ready Greiner 1536-well plates.
# 3. Incubation. Incubate plated cells with compounds at 37C in 5% CO2, 95% RH for 24 hr.
# 4. Reagent. Add 4 uL of CellTiter-Glo reagent from Promega per well of Greiner 1536-well plates with BioRAPTR FRD.
# 5. Incubation. Incubate treated cells at room temperature for 10 min., protect from light.
# 6. Detector. CellTiter-Glo luminescence measured using CCD-based camera (Viewlux) with settings as follows: Exposure, 1 sec; Gain, High; Speed, Slow; Binning, 2X.
# NOTES (numbers refer to Sequence numbers above; values are from representative experiments)
# 1. NIH Anti-Infectives library pre-dispensed into 7 assay ready 1536-well Greiner white/solid bottom high base, TC plates with Echo 555 acoustic dispenser. Most compounds dispensed at 10 mM high concentration and plated in 7-pt 1:5 inter-plate titration at 25 nl / well for a final assay concentration range of 41.7 uM - 2.7 nM. Two 1536-well Greiner assay plates of DMSO plated as screening controls to be read at the beginning and the end of the screen. Controls included DMSO vehicle control added at 25 nl/well to each well of column 1 and […] (83.3 uM final assay concentration), and Digitonin titrated 1:2 at 25 nl/ well to column 4 in duplicate for a final assay concentration range of 83.3 uM - 2.5 nM.
# 2. HEK293 cells grown for 48 hr in one T175 culture flask in DMEM high glucose media supplemented with 10% FBS and 1% Pen/Strep antibiotic. Cells trypsinized and diluted in 10 ml supplemented media, strained through 40 µm cell strainer, and diluted to a total volume of 40 ml with supplemented media. […]
# On the % scale 0 is the no-effect control and ±100 the full control effect; potency means the concentration at half of the fitted maximal effect.
Compound,"activity change, negative = cytotoxicity",Potency
CCOC(=O)C=C[C@H](C[C@@H]1CCNC1=O)NC(=O)[C@@H](CC(=O)[C@@H](NC(=O)c1cc(C)on1)C(C)C)Cc1ccc(F)cc1,1.77%,–
Cc1cc(O)c2c(c1)C(=O)c1cccc(O)c1C2=O,-1.85%,–
O=C1c2cccc(O)c2C(=O)c2c(O)cc(CO)cc21,-8.07%,–
CCS(=O)(=O)Nc1ccc2[nH]c(O)c(C(=Nc3ccc(CN4CCCCC4)cc3)c3ccccc3)c2c1,–,2 µM (active)
Nc1ccc(C(=O)Nc2cccc(-c3nc(N4CCOCC4)c4oc5ncccc5c4n3)c2)cn1,-16.2%,–
Nc1ccn(C[C@@H](CO)OCP(=O)(O)O)c(=O)n1,2.29% [at 8.35 µM],–
CCC(C(=O)O)C1CCC(C)C(C(C)C(O)C(C)C(=O)C(CC)C2OC3(C=CC(O)[C@@]4(CC[C@](C)(C5CC[C@@](O)(CC)C(C)O5)O4)O3)C(C)CC2C)O1 (some centres undefined),-17.2% [at 0.334 µM],–
c1ccc(CNc2nc(NCc3ccccc3)c3ccccc3n2)cc1,–,22.4 µM (active)
Cn1cc(CNCC2CCN(c3ncc(C(=O)NO)cn3)CC2)c2ccccc21,-2.45%,–
O=c1[nH]c(=O)n([C@H]2C[C@@H](O)[C@@H](CO)O2)cc1C=CBr,-7.12%,–
CCCc1nc(C(C)(C)O)c(C(=O)O)n1Cc1ccc(-c2ccccc2-c2nn[nH]n2)cc1,4.85%,–
CN(C)c1ccc(C(=O)NCCCCCCC(=O)NO)cc1,-1.71%,–
C=Cc1c(C)c2cc3nc(cc4[nH]c(cc5nc(cc1[nH]2)C(C)=C5CCC(=O)O)c(CCC(=O)OC)c4C)[C@@]1(C)C3=CC=C(C(=O)OC)[C@H]1C(=O)OC,-4.93%,–
CC(C)C[C@H](NC(=O)[C@@H](NC(=O)c1cccc(-c2ccccc2)n1)[C@@H](C)O)B(O)O,-8.03%,–
c1cc(CN2CCCNCCNCCCNCC2)ccc1CN1CCCNCCNCCCNCC1,-5.24%,–
C[C@H](NC(=O)Cc1cc(F)cc(F)c1)C(=O)N[C@H](C(=O)OC(C)(C)C)c1ccccc1,-7.25%,–
C[C@H](NCc1ccc(OCc2cccc(F)c2)cc1)C(N)=O,-13.4%,–
C=C(C)[C@@H]1CC[C@]2(C(=O)O)CC[C@]3(C)[C@H](CC[C@@H]4[C@@]5(C)CC[C@H](O)C(C)(C)[C@@H]5CC[C@]43C)[C@@H]12,4.37%,–
C[C@H](NC(=O)[C@@H](O)c1cc(F)cc(F)c1)C(=O)N[C@@H]1C(=O)N(C)c2ccccc2-c2ccccc21,-10.1%,–
